Rows were chosen to be rich in hits. Some 0.5% of all compounds tested hit in one or more screens of this group.
TR SRC2 fluor cs: alters Texas Red total fluorescence, flagging assay interference; TRb/SRC2 Texas Red total fluorescence interference; Potency, µM (doses to about 106 µM); 0.29% of 280,000 active; active = well fitted curve in either direction with a large enough effect; inconclusive = small, poorly fitted or top-dose-only effect
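Human TRb ligand-binding domain at 0.6 uM with 20 nM Texas Red SRC2 peptide in Tris buffer containing 1 uM T3 and 5% DMSO, incubated with compound 5 h at ambient temperature. Total fluorescence (555/632 nm) calculated as parallel + 2 × perpendicular.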
CXXC DNA block: MLL CXXC-DNA interaction inhibition; 0.037% of 290,000 active; Q03164; AID 2662; Potency, µM (top dose mostly 115 µM), hits mostly inhibitors; MLL-CXXC / FITC-HOXA9 DNA fluorescence polarization; active = well fitted inhibition curve with a large enough effect in the polarisation, with a control signal flat, not every such curve was filed as active; inconclusive = small, poorly fitted or top-dose-only effect, or effect the other way, or a change in a side signal; inactive = no such curve, though single readings can be large or run the other way; the % refers to the polarisation
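Fluorescence polarization: 7 uM MLL-CXXC (stock) preincubated 5 min with compounds, then 50 nM fluorescein-HOX-A9 DNA (stock) added; 30 min ambient. Buffer 50 mM Tris-HCl pH 7.5, 50 mM NaCl, 1 mM DTT, 0.05% BSA.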
Menin-MLL TR inh: inhibitors of human menin-MLL interaction, mutant MLL peptide | O00255 | Menin + Texas Red MLL mutant peptide, fluorescence polarization | 0.23% of 270,000 active | Potency, µM (doses to about 61.6 µM), actives largely listed as inhibitors; active = well fitted inhibition curve with a large enough effect in the polarisation, with a control signal flat, not every such curve was filed as active; inconclusive = small, poorly fitted or top-dose-only effect, or effect the other way, or a change in a side signal; inactive = no such curve, though single readings can be large or run the other way; the % refers to the polarisation
TRb-SRC2 inh: inhibitors of human thyroid hormone receptor beta-SRC2 interaction | P10828 | TRbeta-SRC2 peptide binding, fluorescence polarization; receptor liganded with 1 µM T3 | Potency, µM (titrated, usually from 106 µM), actives largely listed as inhibitors | 0.065% of 280,000 active | AID 1469; active = well fitted inhibition curve with a large enough effect; inconclusive = small, poorly fitted or top-dose-only effect, or effect the other way; note: nearly all actives have a fitted effect of over 50% in size
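A fluorescence polarization screen tested compounds at multiple concentrations against complex formation between 0.6 uM TRb ligand-binding domain and 20 nM Texas Red SRC2 peptide, with 1 uM T3 present; readout after 5 hr.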
GoLoco inh red: inhibitors of human Gai1-RGS12 GoLoco interaction (red fluorophore). P63096. Gai1:RGS12 GoLoco peptide FP, rhodamine, 10 min. Potency, µM (doses to about 61.6 µM), hits mostly inhibitors. 0.44% of 230,000 active; active = well fitted inhibition curve with a large enough effect, not every such curve was filed as active; inactive = no such curve, though single readings can be large or run the other way; note: nearly all actives have a fitted effect of over 30% in size
Target sequence (P63096 whole entry, looked up): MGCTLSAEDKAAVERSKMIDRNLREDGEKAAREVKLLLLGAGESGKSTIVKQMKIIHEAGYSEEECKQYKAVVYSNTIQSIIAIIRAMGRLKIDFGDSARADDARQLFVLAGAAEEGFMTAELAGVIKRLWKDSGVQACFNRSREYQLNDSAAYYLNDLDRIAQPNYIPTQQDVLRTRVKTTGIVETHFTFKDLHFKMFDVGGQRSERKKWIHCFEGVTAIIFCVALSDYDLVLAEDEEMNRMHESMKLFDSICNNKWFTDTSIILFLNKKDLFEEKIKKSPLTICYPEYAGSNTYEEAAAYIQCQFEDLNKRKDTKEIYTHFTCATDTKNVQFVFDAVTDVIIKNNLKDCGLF
Menin-MLL FL inh: displaces fluorescein MLL peptide from human menin | 290,000 tested, under 10 active | Fluorescence polarization, fluorescein-MLL peptide displacement from menin | FP activity change, % at 61.4 µM; active = well fitted curve in the direction sought with a large enough effect in the polarisation, not every such curve was filed as active; inconclusive = small, poorly fitted or top-dose-only effect, or effect the other way, or a change in a side signal; inactive = no such curve, though single readings can be large or run the other way; the % refers to the polarisation
Each line names hits and unclear results; the compound was inactive in the other large screens; [ ] = dose if it differs, or a comment.

Cc1nc(CC(=O)Nc2ccc(C)c(C)c2)cs1	none (no result: CXXC DNA block, Menin-MLL TR inh, GoLoco inh red, Menin-MLL FL inh)
CCCCOc1ccc(-c2nnn(CC(=O)c3c[nH]c4ccccc34)n2)cc1	Menin-MLL TR inh 8.9µM
O=C1C=CC(=O)c2c(O)c(Cl)c(Cl)c(O)c21	TR SRC2 fluor cs inconclusive, Menin-MLL TR inh inconclusive, GoLoco inh red 0.35µM, Menin-MLL FL inh inconclusive (no result: CXXC DNA block)
CCOc1ccc(/C=C2/SC(=O)NC2=S)cc1	Menin-MLL TR inh inconclusive, Menin-MLL FL inh inconclusive
CCCN(CCC)C(=O)Cn1c(=O)n(-c2ccc(CC)cc2)c(=O)c2c3c(sc21)CCC3	TR SRC2 fluor cs 0.2µM[quencher] (no result: CXXC DNA block, Menin-MLL TR inh, GoLoco inh red, Menin-MLL FL inh)
OC1CCC(C2CCCCC2)CC1 (stereo not drawn)	none (no result: CXXC DNA block, Menin-MLL TR inh, GoLoco inh red, Menin-MLL FL inh)
CCOc1ccc(NC(=O)OC(C)C)cc1OCC	none (no result: CXXC DNA block, Menin-MLL TR inh, GoLoco inh red, Menin-MLL FL inh)
CC(=O)c1ccc(NC(=O)CC(c2cccs2)N2Cc3ccccc3C2=O)cc1 (stereo not drawn)	none (no result: CXXC DNA block, Menin-MLL TR inh, GoLoco inh red, Menin-MLL FL inh)
COc1ccc(/C=C2\CCCc3c2nc2ccccc2c3C(=O)O)cc1OC	CXXC DNA block inconclusive, GoLoco inh red 25µM, Menin-MLL FL inh inconclusive (no result: Menin-MLL TR inh)
CC(=O)Nc1ccc(-c2ccccc2)s1	GoLoco inh red 18µM
CCCCNC(=O)c1nn(-c2ccc(C)cc2)c(=O)c2c1c1ccccc1n2C	none (no result: CXXC DNA block, Menin-MLL TR inh, GoLoco inh red, Menin-MLL FL inh)
C[n+]1cc(-c2ccccc2)n2c1CCCCC2	GoLoco inh red 4.5µM
Cc1c(Cl)cccc1NC(=O)C1CCN(c2ncnc3c2nc2n3CCCCC2)CC1	TR SRC2 fluor cs 20µM[quencher] (no result: CXXC DNA block, Menin-MLL TR inh, GoLoco inh red, Menin-MLL FL inh)
CC(=O)c1cccc(NC(=O)COC(=O)COc2c(Cl)cc(Cl)c3ccc(C)nc23)c1	none
Fc1ccc(Br)cc1	none (no result: CXXC DNA block, Menin-MLL TR inh, GoLoco inh red, Menin-MLL FL inh)
CC1=[N+](C)c2ccc3ccccc3c2C1(C)C	TR SRC2 fluor cs 4.5µM[fluorescent], Menin-MLL TR inh inconclusive, TRb-SRC2 inh 32µM (no result: Menin-MLL FL inh)
O=C(C[n+]1cc(-c2ccccc2)n2c1CCCCC2)c1ccc(Cl)cc1	Menin-MLL TR inh inconclusive
Cc1cccc(N2CCN(CCCNC(=O)c3nnc(Cc4c(F)cccc4Cl)o3)CC2C)c1 (stereo not drawn)	none (no result: CXXC DNA block, Menin-MLL TR inh, GoLoco inh red, Menin-MLL FL inh)
CC[n+]1c(C)sc2c(C)cc(C)cc21	GoLoco inh red 2.5µM
Cc1c(Cl)cccc1Cl	none (no result: CXXC DNA block, Menin-MLL TR inh, GoLoco inh red, Menin-MLL FL inh)
O=C(O)c1cc(N=Nc2ccc(O)c(C(=O)O)c2)ccc1O	Menin-MLL TR inh 40µM (no result: TR SRC2 fluor cs, TRb-SRC2 inh, GoLoco inh red)
CS/C(=N\O)C(=O)N(C)C	none (no result: CXXC DNA block, Menin-MLL TR inh, GoLoco inh red, Menin-MLL FL inh)
CCN(CC)c1ccc(NC(=O)CCCCCN2C(=O)c3ccccc3C2=O)cc1	GoLoco inh red 22µM
CCOc1cccc(-c2nc3ccccc3c(=O)o2)c1	none (no result: CXXC DNA block, Menin-MLL TR inh, GoLoco inh red, Menin-MLL FL inh)
c1ccc2c(c1)ccc1c3ccccc3ccc21	none (no result: CXXC DNA block, Menin-MLL TR inh, GoLoco inh red, Menin-MLL FL inh)
CC/C(=C/c1sc2ccc(C)cc2[n+]1CCO)SC	none
CCn1ccc2cc(S(=O)(=O)N3CCCN(C(=O)NCCOC)CC3)ccc21	none (no result: CXXC DNA block, Menin-MLL TR inh, GoLoco inh red, Menin-MLL FL inh)
CC/C(=C/c1sc2ccc(C)cc2[n+]1CCCS(=O)(=O)[O-])SC	TR SRC2 fluor cs 45µM[fluorescent], Menin-MLL TR inh inconclusive, TRb-SRC2 inh inconclusive, Menin-MLL FL inh inconclusive
O=C(O)c1cc(N=Nc2ccc([N+](=O)[O-])cc2)ccc1O	none (no result: CXXC DNA block, Menin-MLL TR inh, Menin-MLL FL inh)
O=C(O)c1cc(N=Nc2ccc(-c3ccc(N=Nc4ccc(O)c(C(=O)O)c4)cc3)cc2)ccc1O	TR SRC2 fluor cs 28µM[quencher], Menin-MLL TR inh inconclusive, TRb-SRC2 inh inconclusive, Menin-MLL FL inh inconclusive (no result: CXXC DNA block, GoLoco inh red)
CC1(C)C(C=C(Cl)Cl)[C@H]1C(=O)OCc1cccc(Oc2ccccc2)c1 (stereo partly drawn)	none (no result: CXXC DNA block, Menin-MLL TR inh, GoLoco inh red, Menin-MLL FL inh)
C[N+]1(CC(=O)OCCCC2CCCCC2)CCCC1	none
CCOc1ccc(N=C2NC(=O)S/C2=C\c2ccc(N(C)C)cc2)cc1	Menin-MLL TR inh 32µM, Menin-MLL FL inh inconclusive
CC(C)(C)C1CCC(OC(=O)C[N+]2(C)CCCC2)CC1 (stereo not drawn)	GoLoco inh red 7.1µM
Cc1ccc2c(Cl)cc(Cl)c(OCC(=O)OCC(=O)Nc3ccc(C#N)cc3)c2n1	CXXC DNA block inconclusive, GoLoco inh red 20µM
O=C1OCCC1N(C(=O)C1CC1)c1cccc(Cl)c1 (stereo not drawn)	none (no result: CXXC DNA block, GoLoco inh red)
COc1ccc(C2C(=O)N(C3CCCCC3)CC(=O)N2CCC2=CCCCC2)cc1 (stereo not drawn)	none (no result: CXXC DNA block, Menin-MLL TR inh, GoLoco inh red, Menin-MLL FL inh)
NS(=O)(=O)c1ccc(N=Nc2ccc(O)c(C(=O)O)c2)cc1	none (no result: TR SRC2 fluor cs, CXXC DNA block, Menin-MLL TR inh, TRb-SRC2 inh, Menin-MLL FL inh)
O=C1C2=C(S[C@@H]3O[C@H](CO)[C@@H](O)[C@H](O)[C@H]3O2)C(=O)c2ccccc21	Menin-MLL TR inh inconclusive, Menin-MLL FL inh inconclusive (no result: CXXC DNA block)
